# According to PubChem BioAssay (NCATS):
# Records with an inconclusive call do not appear. Values without a mark were called inactive. The source made the active and inactive calls. Calls follow the shape of the full dose curve; tested in HEK293 reporter line.
# Assay: qHTS for Inhibitors of the Functional Ribonucleoprotein Complex (vRNP) of Lymphocytic Choriomeningitis Arenaviruses (LCMV): Viability assay - alamar blue signal for LCMV Primary Screen (AID 1347085); also: nearly all actives have a fitted effect of over 80% in size
# Conditions: alamar blue viability counter-screen, LCMV vRNP screen cells; series mostly up to 57.5 µM; activity change, negative = lower viability: at the top concentration
# % is scaled to controls: 0 for no effect and ±100 for the full control effect; potency is read from the fitted curve at half-maximal effect.
SMILES,Potency,"activity change, negative = lower viability"
O=C1[C@H](Cc2ccc(O)cc2)N2C(=O)CCN(C(=O)NCc3ccccc3)[C@H]2CN1Cc1cccc2ccccc12,24.3 µM (active),
Cc1cnc(Nc2ccc(F)cc2Cl)nc1-c1c[nH]c(C(=O)N[C@H](CO)c2cccc(Cl)c2)c1,7.69 µM (active),
Cc1nn(Cc2ccccc2Cl)c(C)c1CN(C)CC(O)COc1ccc(Cl)cc1 (centres undefined),,-13.8%
COc1c(N2CCNC(C)C2)c(F)cc2c(=O)c(C(=O)O)cn(C3CC3)c12 (centres undefined),inactive,
c1ccc2[nH]ccc2c1,,7.62%
O=C(O)c1ccccn1,,4.43%
COc1ncnc(NS(=O)(=O)c2ccc(N)cc2)c1OC,,11.8%
C[C@]12C[C@H](O)[C@H]3[C@@H](CCC4=CC(=O)CC[C@@]43C)[C@@H]1CC[C@@H]2C(=O)CO,inactive,
CC(=O)Oc1cccc(C)c1,,-2.78%
CS(=O)(=O)c1cccc(CNc2nc(Nc3ccc4c(c3)CCC(=O)N4)ncc2C(F)(F)F)c1,,-13.1%
COc1cc(S(N)(=O)=O)cc(C(=O)O)c1OC,,0.179%
CCCN(CCC)c1c([N+](=O)[O-])cc(S(N)(=O)=O)cc1[N+](=O)[O-],,-32.2% [at 115 µM]
C[C@@H](N)C(=O)O,,-2.58%
CC[C@@H](C)[C@H](NC(=O)[C@H](CC1CCCCC1)NC(=O)c1ccno1)C(=O)N1CCC2(CCc3ccccc32)CC1,,10.8%
O=C(O)c1ccccc1O,,-1.01%
Nc1nnnn1-c1ccccc1,,0.204%
CCN(CC)CCCCNc1nc2cc(Cl)c(Cl)cc2nc1-c1ccc(-c2cccs2)s1,,-16.4%
COc1ncc(-c2ccc3nccc(-c4ccnnc4)c3c2)cc1NS(=O)(=O)c1ccc(F)cc1F,0.0172 µM (active),
O=C1NS(=O)(=O)c2ccccc21,,6.46%
C[C@H](CN1CCCC1)C(=O)c1ccc(C(F)(F)F)cc1,,0.145%

SMILES,Potency,"activity change, negative = lower viability"
CC(=O)NC(C)c1ccc(Oc2ccc(OC(C)C)cc2)cc1 (centres undefined),,3.18%
CCCCCCCC(=O)OCC(O)CO (centres undefined),,8.71%
CCCCOCCOc1nc(-c2ccc(C(=O)O)c(F)c2)sc1C,,5.16%
CC(C)(C(=O)NCC(F)(F)C(F)(F)F)C(=O)N[C@@H]1C(=O)Nc2ccccc2-c2ccccc21,5.44 µM (active),
CCOC(=O)C(=O)CCCCCCl,,2.84%
O=S(c1cc(Cl)cc(Cl)c1O)c1cc(Cl)cc(Cl)c1O,,-0.928%
Cn1c(Nc2ccc(C(F)(F)F)cc2)nc2cc(Oc3ccnc(-c4ncc(C(F)(F)F)[nH]4)c3)ccc21,8.63 µM (active),
Cc1ccc(-c2ncn(-c3ccc(Nc4nccc(-c5cccc(N6CCOCC6)c5)n4)cc3)n2)cn1,0.485 µM (active),
C[C@H](NC(=O)Cc1cc(F)cc(F)c1)C(=O)N[C@@H]1C(=O)N(C)c2ccccc2-c2ccccc21,,1.67%
CC(C)CCCC(C)CCCC(C)CCCCC(C)CCCC(C)CCCC(C)C (centres undefined),,0.855%
Cc1ccc(C(=O)Nc2cccc(C(F)(F)F)c2)cc1-c1ccc2nc(NCCN3CCOCC3)ncc2c1,19.3 µM (active),
CCN1CCN(c2cc3c(cc2F)c(=O)c(C(=O)O)cn3C2CC2)CC1,,1.46%
COCCn1c2c([n+](Cc3cnccn3)c1C)C(=O)c1ccccc1C2=O,0.0968 µM (active),
S=C(NCc1ccc2c(c1)OCO2)N1CCN(c2ncnc3c2oc2ccccc23)CC1,,-0.107% [at 115 µM]
C=C1C(=CC=C2CCC[C@]3(C)[C@@H]([C@H](C)C=C[C@H](C)C(C)C)CC[C@@H]23)C[C@@H](O)C[C@@H]1O,13.7 µM (active),
CNC(=O)c1ccc(N2C(=S)N(c3ccc(C#N)c(C(F)(F)F)c3)C(=O)C2(C)C)cc1F,,32%
COc1ccc2c(c1)c1c3n2CCN(C)C3=NCC1,,1.44%
Cn1c(=O)n(-c2ccc(C(C)(C)C#N)cc2)c2c3cc(-c4cnc5ccccc5c4)ccc3ncc21,0.0611 µM (active),
CCOc1cc(NC(C)=O)ccc1C(=O)OC,,-3.12%
